This note sets out measurements from PubChem BioAssay AID1963316 (National Center for Advancing Translational Sciences (NCATS), 2024).

This assay deals with Tyrosine-protein kinase ABL1 (Homo sapiens) (UniProt P00519). The experiment in a line: ABL1 kinase (ABL1-N-HiBiT) SDR gain of signal screen - plus ATP. The following applies: purified ABL1-N-HiBiT enzyme, HiBiT luminescence with 50 uM ATP, 30 min; series mostly up to 57.5 µM. In outline:
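ABL1-N-HiBiT protein (10 nM final) with 50 uM ATP incubated with compounds for 30 min at RT, protected from light. Nano-Glo HiBiT reagent then added for 10 min; luminescence read on CCD imager, with DMSO neutral and imatinib positive controls.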
On the technique in general: The HiBiT peptide binds its large partner to form an active luciferase.

Inconclusive results are not listed. Entries that show only a call come without a potency. Calls of active or inactive are those of the source. The call rests on the fitted dose curve.

Chain of Tyrosine-protein kinase ABL1 (Homo sapiens) (P00519 whole entry, looked up): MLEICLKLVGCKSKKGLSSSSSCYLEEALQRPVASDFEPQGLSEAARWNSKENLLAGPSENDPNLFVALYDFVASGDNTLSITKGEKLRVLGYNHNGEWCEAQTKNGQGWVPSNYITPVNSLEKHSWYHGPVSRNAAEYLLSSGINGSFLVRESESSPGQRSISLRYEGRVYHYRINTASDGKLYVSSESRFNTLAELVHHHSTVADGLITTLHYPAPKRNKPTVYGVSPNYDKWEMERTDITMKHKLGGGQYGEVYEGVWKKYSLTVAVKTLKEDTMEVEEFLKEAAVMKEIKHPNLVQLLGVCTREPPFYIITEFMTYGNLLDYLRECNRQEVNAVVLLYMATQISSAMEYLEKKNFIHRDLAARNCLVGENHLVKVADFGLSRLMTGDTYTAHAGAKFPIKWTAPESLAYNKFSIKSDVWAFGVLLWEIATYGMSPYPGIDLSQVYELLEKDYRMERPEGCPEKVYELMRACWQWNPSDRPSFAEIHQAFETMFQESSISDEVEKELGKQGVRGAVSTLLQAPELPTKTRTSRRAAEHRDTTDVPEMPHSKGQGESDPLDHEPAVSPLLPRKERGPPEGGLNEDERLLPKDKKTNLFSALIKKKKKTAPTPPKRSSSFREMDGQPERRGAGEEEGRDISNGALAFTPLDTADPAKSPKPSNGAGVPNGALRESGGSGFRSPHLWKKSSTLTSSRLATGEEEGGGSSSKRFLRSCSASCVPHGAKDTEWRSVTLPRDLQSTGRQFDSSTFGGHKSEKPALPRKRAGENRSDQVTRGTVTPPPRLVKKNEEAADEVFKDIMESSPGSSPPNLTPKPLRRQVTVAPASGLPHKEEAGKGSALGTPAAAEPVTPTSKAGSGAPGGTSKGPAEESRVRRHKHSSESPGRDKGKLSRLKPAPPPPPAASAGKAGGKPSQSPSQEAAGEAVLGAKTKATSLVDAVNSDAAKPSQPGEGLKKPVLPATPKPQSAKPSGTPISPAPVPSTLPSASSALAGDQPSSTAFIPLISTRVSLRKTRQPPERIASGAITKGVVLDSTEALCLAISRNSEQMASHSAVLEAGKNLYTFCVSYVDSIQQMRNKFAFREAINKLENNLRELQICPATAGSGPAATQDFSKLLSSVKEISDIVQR

Take `Cc1cc(Nc2ncc3cc(-c4c(Cl)cccc4Cl)c(=O)n(C)c3n2)ccc1F`: the Potency entry is “inactive”.

As for `CCOc1ccn(-c2ccc(F)cc2)c(=O)c1C(=O)Nc1ccc(Oc2ccnc(N)c2Cl)c(F)c1`, the Potency is 15.4 µM (active).

Take `O=C1C(c2c(O)[nH]c3ccccc23)=Nc2ccccc21`: the Potency result is “inactive”.

Consider `O=C(Nc1ccc(OC(F)(F)F)cc1)c1sccc1NCc1ccnc2ccccc12`, for which the Potency entry is “inactive”.

On to `O=S(=O)(/N=C/c1c(O)ccc2ccccc12)c1cccs1`, for which the Potency entry is “inactive”.

As to `CO[C@H]1/C=C/O[C@@]2(C)Oc3c(C)c(O)c4c(O)c(c(/C=N\N5CCN(C6CCCC6)CC5)c(O)c4c3C2=O)NC(=O)/C(C)=C\C=C\[C@H](C)[C@H](O)[C@@H](C)[C@@H](O)[C@@H](C)[C@H](OC(C)=O)[C@@H]1C`, the Potency entry is “inactive”.

With `Cc1[nH]nc2ncc(C(=O)N3CCC[C@H]3c3ccc(Cl)cc3)cc12`, the Potency result is “inactive”.

Regarding `c1ccc(-c2oc3ncnc(NC[C@@H]4CCCO4)c3c2-c2ccccc2)cc1`, the Potency result was “inactive”.

As for `N#Cc1cccc(-c2c[nH]c3ncnc(N4CCOCC4)c23)c1`, the Potency entry is “inactive”.
